This is part of a sample that, as a whole, favours compounds with a hit. Of some 79,000 tested, about 15% had one in any assay. Rule as the data show it: active = growth inhibition above about 70%; inactive = the rest.
Legend:
[1] = NCI Yeast Anticancer Drug Screen. Data for the mec2-1 strain (AID 157); conditions: S. cerevisiae mec2-1 strain, at 50.0 µM, stronger effect = higher value
Method in brief: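 Yeast mec2-1 mutant treated with compound. Readout: growth inhibition vs vehicle controls.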

[2] = NCI Yeast Anticancer Drug Screen. Data for the sgs1 mgt1 strain (AID 161);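 also: 0% = growth of cultures given vehicle only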; conditions: S. cerevisiae sgs1 mgt1 strain, at 50.0 µM, stronger effect = higher value
Method in brief: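 Mutant yeast exposed to compound; growth scored against vehicle-only wells.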

[3] = NCI Yeast Anticancer Drug Screen. Data for the cln2 rad14 strain (AID 165);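 also: 0% = growth equal to vehicle treated cultures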; conditions: S. cerevisiae cln2 rad14 strain, at 50.0 µM, stronger effect = higher value
Method in brief: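 cln2 rad14 yeast strain; compound exposure; growth inhibition read vs vehicle controls.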

[4] = NCI Yeast Anticancer Drug Screen. Data for the bub3 strain (AID 167); conditions: S. cerevisiae bub3 mutant strain, at 50.0 µM, stronger effect = higher value
Method in brief: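 Screening used yeast with an engineered genetic alteration affecting cell cycle control. Compound-exposed cultures were compared with vehicle cultures, and reduced growth was taken as inhibition.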

[5] = NCI Yeast Anticancer Drug Screen. Data for the mlh1 rad18 strain (AID 175); conditions: S. cerevisiae mlh1 rad18 strain growth inhibition; at 50.0 µM; stronger effect = higher value
Method in brief: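 Yeast w/ defined DNA-repair lesions; compound exposure; growth vs vehicle controls → % inhibition.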

Measured: growth inhibition

CCO/N=C(\N)c1ccccc1
inactive: [1] 1.75% | [2] -2.5% | [3] -18.9% | [4] 0.95% | [5] 3.25%

COc1cc(OC)cc(N2CCC(c3c(N)nc(N)nc3Cl)CC2)c1
inactive: [1] 10.1% | [2] -8.65% | [3] -2.25% | [4] 15.2% | [5] -18.3%

CC(C)(O)C(O)(c1ccccc1)c1ccccc1
inactive: [1] 2.75% | [2] 16.7% | [3] 6.5% | [4] 5.95% | [5] 12.8%

O=c1c(Cc2ccccc2)c(O)cc2n1CCC2
inactive: [1] -14.4% | [2] -10.7% | [3] 8.75% | [4] -5.25% | [5] -10.9%

CC1=C(C)CP(=O)(c2ccccc2)C1
inactive: [1] -5.2% | [2] -0.7% | [3] -8.65% | [4] -3.9% | [5] -35.4%

CCCCC(CC)(CO)CCC (stereo not given)
inactive: [1] -19% | [2] -13.7% | [3] 2.55% | [4] -9.45% | [5] 4%

C=C(C)Cn1cnc2c1c(=O)n(C)c(=O)n2C
inactive: [1] -9.6% | [2] -14.4% | [3] -37.6% | [4] -14.1% | [5] -5.6%

O=C1OCC(Cc2ccc3c(c2)OCO3)[C@H]1Cc1ccc(O)cc1 (stereo not given in full)
inactive: [1] -18% | [2] 17.6% | [3] 21.9% | [4] 19.3% | [5] -5.9%

NC(Cc1ccc(B(O)O)cc1)C(=O)O (stereo not given)
inactive: [1] -53.6% | [2] -29.5% | [3] -7.4% | [4] 7.75% | [5] -4.05%

O=[n+]1c2c(n([O-])c3cc(Cl)c(Cl)cc31)CCC2
inactive: [1] -2.4% | [2] 22.9% | [3] 5.05% | [4] 4% | [5] 28.4%

CC1(CCC(=O)c2ccc3c(c2)OCO3)OCCO1
inactive: [1] 8.95% | [2] 23.4% | [3] 14% | [4] 24.6% | [5] 26.9%

O=C(NC(=O)c1c(F)cccc1F)Nc1ccc(Br)cc1
inactive: [1] 53.3% | [2] 19.4% | [3] 7.25% | [4] 34.5% | [5] 23.4%

BrCCCOc1ccccc1
inactive: [1] -32.8% | [2] -5.65% | [3] -2.9% | [4] -2.4% | [5] 0.7%

Nc1nc2c(nnn2-c2ccc(Cl)cc2)c(=O)[nH]1
inactive: [1] -4.15% | [2] -5.85% | [3] -25.1% | [4] -0.5% | [5] -6.25%

COC1OC(CO)C(O)C(NC(=O)OCc2ccccc2)C1O (stereo not given)
inactive: [1] -1.7% | [2] 3.05% | [3] -46.1% | [4] 1.1% | [5] -13.4%

CC(=O)OCC12CC(c3ccoc3)OC3CCC4C(=O)OC(CC1C)C4(C)C32 (stereo not given)
inactive: [1] -29.4% | [2] -18.6% | [3] 4.3% | [4] -23.9% | [5] -22.8%

CC(=O)OC1CCC2(C)C(=CCC3C2CCC2(C)C(C(C)C(=O)O)CCC32)C1 (stereo not given)
inactive: [1] -32.8% | [2] -21.4% | [3] -10.2% | [4] -31.1% | [5] 13%

O=C1CN(/N=C/c2ccc(-c3cccc(C(F)(F)F)c3)o2)C(=O)N1
inactive: [1] 18.4% | [2] 19.8% | [3] -19.3% | [4] 16.2% | [5] 21.1%

O=C(O)CC1SC2(C(=O)N(Cc3ccccc3)c3ccccc32)N(c2ccccc2)C1=O (stereo not given)
inactive: [1] 29.8% | [2] 32.5% | [3] -8.55% | [4] 8.55% | [5] 53%

Cc1cc2c(c(C(=O)NCC(=O)N[C@@H](C)C(=O)OCc3ccccc3)c1)Oc1c(cc(C)cc1C(=O)NCC(=O)N[C@@H](C)C(=O)OCc1ccccc1)S2
inactive: [1] 16.8% | [2] 23.8% | [3] 33% | [4] 19.6% | [5] 33.2%

CCOC(=O)N(c1ccccc1)c1ccccc1
inactive: [1] -18.8% | [2] 18.7% | [3] 5.65% | [4] 5% | [5] 15.2%

CN(C(=N)N)c1ccc(C(=O)Oc2ccc([N+](=O)[O-])cc2)cc1
inactive: [1] 12.8% | [2] 29.6% | [3] 1.35% | [4] 15.1% | [5] 17.1%

COc1cc(C(=O)n2ncc(C(C)=O)c2C)cc(OC)c1OC
inactive: [1] -17.5% | [2] 12.9% | [3] 10.9% | [4] 0.3% | [5] 8.45%

NNC(=O)CCCO
inactive: [1] -24% | [2] -7.5% | [3] -8% | [4] 0.4% | [5] 8.25%

CC(=O)N=C1N(/C=C2\C(=O)Oc3ccccc3C2=O)C(=O)/C(=C/c2ccccc2Cl)N1C
inactive: [1] -21.9% | [2] -25.7% | [3] 10.2% | [4] -16.9% | [5] -8.35%
